# Reference: PubChem BioAssay (NCATS)
# Inconclusive results are not listed. Activity calls are given as the source filed them. Unless noted, calls come from the whole dose curve; as a rule, active = well fitted curve in the direction sought with a large enough effect; inconclusive = small, poorly fitted or top-dose-only effect, or another doubt; inactive = no such curve, though single readings can be large; an effect the other way counts as inactive or inconclusive.
# Molecular target: alpha-glucosidase (Oryza sativa, rice) (UniProt Q653V4)
# Experiment: Counterscreen for Glucocerebrosidase Inhibitors: qHTS Assay for Rice alpha-Glucosidase at pH 5.0 (AID 997)
# Settings: rice alpha-glucosidase enzyme activity; series mostly up to 76.9 µM
# Summary of the method: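 Rice alpha-glucosidase (4 nM final) with 400 uM 4-methylumbelliferyl-alpha-D-glucopyranoside in citrate buffer pH 5.0, 20 min at room temperature, stopped at pH 10; fluorescence 365/440 nm, compounds 0.7 nM–77 uM, AC50 from Hill fits.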
row,SMILES,outcome
1,COc1ccccc1N1CCNCC1,inactive
2,CCCC(C)(COC(N)=O)COC(=O)NC(C)C (stereo not given),inactive
3,CCn1cc(C(=O)O)c(=O)c2ccc(C)nc21,inactive
4,Clc1cccc(N2CCNCC2)c1,inactive
5,Cc1ncc(CNC(=O)N(CCCl)N=O)c(N)n1,inactive
6,O=c1[nH]c2ccccc2n1CCCN1CCC(n2c(=O)[nH]c3cc(Cl)ccc32)CC1,inactive
7,CNCC(O)c1ccc(O)cc1 (stereo not given),inactive
8,Cc1ccc(S(=O)(=O)N[C@@H](CCCCN)C(=O)CCl)cc1,inactive
9,NCC1(CC(=O)O)CCCCC1,inactive
10,N#CC(C#N)=Cc1ccc(O)c(O)c1,inactive
11,Cc1cccc(C)c1NC1=NCCCS1,inactive
12,CCCN1CCC[C@@H]2Cc3[nH]ncc3C[C@H]21,inactive
13,CN1C[C@H](CNC(=O)OCc2ccccc2)C[C@@H]2c3cccc4c3c(cn4C)C[C@H]21,inactive
14,CCCN1CCC[C@@H]2Cc3nc(N)ncc3C[C@H]21,inactive
15,CC(=O)[C@H]1CC[C@H]2[C@@H]3CC[C@H]4C[C@H](O)CC[C@]4(C)[C@H]3C(=O)C[C@]12C,inactive
16,c1ccc(C2CC2)c(OCC2=NCCN2)c1,inactive
17,NCC(CC(=O)O)c1ccc(Cl)cc1 (stereo not given),inactive
18,NN=C(N)N,inactive
19,N[C@@H]1C[C@H]1c1ccccc1,inactive
20,Fc1ccc(C(OCCN2CCN(CCCc3ccccc3)CC2)c2ccc(F)cc2)cc1,inactive

# Molecular target: Alpha-galactosidase (Coffea arabica) (UniProt Q42656)
# Experiment: Counterscreen for Glucocerebrosidase Inhibitors: qHTS Assay for Coffee Bean alpha-Galactosidase at pH 5.9 (AID 998)
# Settings: coffee bean alpha-galactosidase enzyme assay; series mostly up to 76.9 µM
# Summary of the method: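 Green coffee bean enzyme (2 nM) with 4-methylumbelliferyl alpha-D-galactopyranoside (80 uM) in 50 mM citric acid, 0.005% Tween-20, pH 5.9, 20 min at room temperature; compounds 0.7 nM–77 uM. Stopped at pH 10, fluorescence Ex365/Em440; Hill-fit AC50.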
# Sequence of Alpha-galactosidase (Coffea arabica) (Q42656 whole entry, looked up): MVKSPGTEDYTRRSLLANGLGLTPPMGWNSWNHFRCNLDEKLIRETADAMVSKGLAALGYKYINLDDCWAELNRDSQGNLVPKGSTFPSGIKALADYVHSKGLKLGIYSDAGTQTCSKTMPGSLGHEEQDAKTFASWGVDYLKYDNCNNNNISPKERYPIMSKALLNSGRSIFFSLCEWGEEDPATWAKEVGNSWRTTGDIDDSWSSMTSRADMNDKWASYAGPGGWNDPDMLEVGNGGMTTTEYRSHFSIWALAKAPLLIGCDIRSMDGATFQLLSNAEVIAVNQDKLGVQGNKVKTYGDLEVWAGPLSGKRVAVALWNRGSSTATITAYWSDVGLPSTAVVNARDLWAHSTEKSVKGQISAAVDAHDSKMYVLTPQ
row,SMILES,outcome
1,COc1ccccc1N1CCNCC1,inactive
2,CCCC(C)(COC(N)=O)COC(=O)NC(C)C (stereo not given),inactive
3,CCn1cc(C(=O)O)c(=O)c2ccc(C)nc21,inactive
4,Clc1cccc(N2CCNCC2)c1,inactive
5,Cc1ncc(CNC(=O)N(CCCl)N=O)c(N)n1,inactive
6,O=c1[nH]c2ccccc2n1CCCN1CCC(n2c(=O)[nH]c3cc(Cl)ccc32)CC1,inactive
7,CNCC(O)c1ccc(O)cc1 (stereo not given),inactive
8,Cc1ccc(S(=O)(=O)N[C@@H](CCCCN)C(=O)CCl)cc1,inactive
9,NCC1(CC(=O)O)CCCCC1,inactive
10,N#CC(C#N)=Cc1ccc(O)c(O)c1,inactive
11,Cc1cccc(C)c1NC1=NCCCS1,inactive
12,CCCN1CCC[C@@H]2Cc3[nH]ncc3C[C@H]21,inactive
13,CN1C[C@H](CNC(=O)OCc2ccccc2)C[C@@H]2c3cccc4c3c(cn4C)C[C@H]21,inactive
14,CCCN1CCC[C@@H]2Cc3nc(N)ncc3C[C@H]21,inactive
15,CC(=O)[C@H]1CC[C@H]2[C@@H]3CC[C@H]4C[C@H](O)CC[C@]4(C)[C@H]3C(=O)C[C@]12C,inactive
16,c1ccc(C2CC2)c(OCC2=NCCN2)c1,inactive
17,NCC(CC(=O)O)c1ccc(Cl)cc1 (stereo not given),inactive
18,NN=C(N)N,inactive
19,N[C@@H]1C[C@H]1c1ccccc1,inactive
20,Fc1ccc(C(OCCN2CCN(CCCc3ccccc3)CC2)c2ccc(F)cc2)cc1,inactive

# Test system: not listed separately
# Experiment: Validation of Assay for Modulators of Lamin A Splicing (AID 1459; active = well fitted curve in the direction sought with a large enough effect in the signal ratio; the % refers to the signal ratio;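 note: cells exposed to compound for two days before reading; ratio rise marks activators and ratio drop marks inhibitors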)
# Settings: Lamin A splicing dual RFP/GFP fluorescence reporter; series mostly up to 9.22 µM
# Summary of the method: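 Readout: ratio of GFP (500-530 nm) to RFP (575-640 nm) total object intensity by 488 nm laser-scanning cytometry after 48 hrs. Cells were HeLa S3 clones carrying lamin A-EGFP minigene plus DsRed2 viability reporter; vehicle 0.5% DMSO final.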
row,SMILES,outcome
1,COc1ccccc1N1CCNCC1,inactive
2,CCn1cc(C(=O)O)c(=O)c2ccc(C)nc21,inactive
3,Cc1cccc(C)c1NC1=NCCCS1,inactive
4,CC(=O)[C@H]1CC[C@H]2[C@@H]3CC[C@H]4C[C@H](O)CC[C@]4(C)[C@H]3C(=O)C[C@]12C,inactive
5,O=C1NCN(c2ccccc2)C12CCN(CC1COc3ccccc3O1)CC2 (stereo not given),inactive
